High-throughput results (PubChem BioAssay)
Compounds with a hit are over-represented: about 6.2% of the library has one in this group of screens.
KB-V1 MDR tox: kills drug-selected multidrug resistant KB-V1 cells. KB-V1 MDR cells viability, CellTiter-Glo, 72 h. Potency, µM (top dose mostly 46.1 µM), usual class: cytotoxic. hit rate 3.4% among 400,000. AID 1347076; note: % is set by controls: 0 for no effect and ±100 for the full control effect; nearly all actives have a fitted effect of over 60% in size
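In this primary screen, KB-V1 cells overexpressing P-gp are incubated with library compounds (lowest to highest concentration) for 72 h at 37 degrees C before a luminescent ATP viability read.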
HT1080NT lethal: kills 2HG-producing HT-1080-NT fibrosarcoma cells; HT-1080-NT fibrosarcoma viability, CellTiter-Glo ATP luminescence, 48 h; hit rate 1.6% among 360,000; Potency, µM (highest dose often 46.1 µM), for inactives: at the highest dose activity, negative = less viability, actives largely listed as cytotoxic;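 note: NT is the 2HG producing partner of a matched IDH1 knockdown line; 0% = DMSO-treated cells and -100% = media-only wells without cells; nearly all actives have a fitted effect of over 55% in size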
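750 cells/well, RPMI + 5% FBS; 2 h settle, compound pin-transfer, 48 h at 37 degrees C. CellTiter-Glo 10 min RT, luminescence. Normalized to DMSO and media-only wells.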
HT1080 IDH1KD tx: kills HT-1080 cells with IDH1 knockdown; HT-1080 IDH1 knockdown viability, ATP luminescence, 48 h; Potency, µM (doses to about 46.1 µM), inactives show at the top dose activity, negative = toxicity, actives largely listed as cytotoxic; hit rate 2% among 360,000; AID 686971;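 note: 0% = DMSO wells and -100% = cell-free medium wells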
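After a 2 h attachment period, IDH1KD HT-1080 cells took pin-transferred compound for 48 h at 37 °C; ATP-based luminescence after 10 min room-temperature reagent incubation reported viability.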
ATXN2 expr inh: inhibitors of ATXN2 expression | HEK-293 ATXN2-luciferase reporter, luminescence, 24 h | Potency, µM (highest dose often 57 µM), for the others: top-dose activity change, negative = inhibition, actives largely listed as inhibitors | hit rate 0.72% among 360,000; note: % is set by controls: 0 for no effect and ±100 for the full control effect; nearly all actives have a fitted effect of over 55% in size
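ATXN2-luciferase reporter cells (luciferase flanked by upstream and downstream ATXN2 gene portions) were treated 24 h at 37 °C with compounds at up to 57 uM. SteadyGlo luminescence gave expression; GF-AFC fluorescence gave viability.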
ATXN viability: viability counter-screen for ATXN expression inhibitors; S2 cells (HEK-293 line with an ATXN2-luciferase reporter) viability, CellTiter-Fluor protease fluorescence, 24 h; hit rate 0.49% among 400,000; AID 651635; Potency, µM (top dose mostly 56.7 µM), actives largely listed as cytotoxic; note: nearly all actives have a fitted effect of over 40% in size
KB-3-1 tox: kills parental KB-3-1 adenocarcinoma cells. hit rate 1.4% among 400,000. AID 1347075. KB-3-1 viability, CellTiter-Glo ATP luminescence, 72 h. Potency, µM (highest dose often 46.1 µM), usual class: cytotoxic; note: % is set by controls: 0 for no effect and ±100 for the full control effect; nearly all actives have a fitted effect of over 60% in size
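Cells are dispensed, compounds pinned in, plates held at 37 °C for 72 h, then CellTiter-Glo is added and luminescence read after 10 minutes. Cell line: parental KB-3-1 in phenol-red-free DMEM, 10% FBS.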
Numbers without * were called inactive; [ ] = dose if it differs, or a comment. Calls come from the whole dose curve; as a rule, active = well fitted curve in the direction sought with a large enough effect; inconclusive = small, poorly fitted or top-dose-only effect, or another doubt; inactive = no such curve, though single readings can be large; an effect the other way counts as inactive or inconclusive. Potency is the fitted concentration of half-maximal effect.

How did CCOc1ccc2nc(N(CCCN(C)C)C(=O)c3ccc4c(c3)CCCC4)sc2c1 do in these assays?
KB-V1 MDR tox: inactive; HT1080NT lethal: 18µM*; HT1080 IDH1KD tx: inconclusive; ATXN2 expr inh: inconclusive; ATXN viability: inactive; KB-3-1 tox: 21µM*

How did COc1ccc(C(=O)NCC2Cc3cc(C)cc(-c4nc5ccccc5s4)c3O2)c(OC)c1OC (centres undefined) do in these assays?
ATXN viability: inactive

How did Cc1ccc(S(=O)(=O)N2CCCN(C(=O)c3ccc(-n4cccn4)cc3)CC2)cc1 do in these assays?
KB-V1 MDR tox: inactive; HT1080NT lethal: -1%; HT1080 IDH1KD tx: 0%; KB-3-1 tox: inactive

How did O=C(c1ccc2c(c1)N(Cc1ccccc1F)C(=O)c1ccccc1S2=O)N1CCN(c2ccccc2)CC1 (centres undefined) do in these assays?
KB-V1 MDR tox: inactive; ATXN2 expr inh: 3%; ATXN viability: inactive; KB-3-1 tox: inactive

How did Clc1cccc(-c2nnc(CN3CCN(c4ccccn4)CC3)o2)c1 do in these assays?
KB-V1 MDR tox: inactive; ATXN2 expr inh: 11%; ATXN viability: inactive; KB-3-1 tox: inactive

How did COc1ccc(NC(=O)CN(C)C(=O)c2ccc(S(=O)(=O)N3CCOCC3)cc2)cc1 do in these assays?
KB-V1 MDR tox: inconclusive; HT1080NT lethal: -1%; HT1080 IDH1KD tx: 1%; ATXN viability: inactive; KB-3-1 tox: inactive

Results for CCN(CC(=O)NC(C)C)C(=O)C(CCSC)NC(=O)c1ccccc1OC (centres undefined) ?
KB-V1 MDR tox: inactive; HT1080NT lethal: -2%; HT1080 IDH1KD tx: 13%; ATXN2 expr inh: -22%; ATXN viability: inactive; KB-3-1 tox: inactive

Results for O=C(NC(c1ccc(F)cc1)c1cnccn1)C1CCN(CCOc2ccc(Cl)cc2Cl)CC1 (centres undefined) ?
KB-V1 MDR tox: inactive; HT1080NT lethal: inconclusive; HT1080 IDH1KD tx: inconclusive; ATXN2 expr inh: inconclusive; ATXN viability: inconclusive; KB-3-1 tox: inactive

Results for COc1cccc(Cn2cc(-c3cccc(C(F)(F)F)c3)nn2)c1 ?
KB-V1 MDR tox: inconclusive; HT1080NT lethal: 21%; HT1080 IDH1KD tx: 9%; ATXN2 expr inh: 5%; ATXN viability: inactive; KB-3-1 tox: inactive

How did COc1ccc(CC2(CO)CCN(Cc3ccc4c(c3)CCO4)CC2)cc1 do in these assays?
KB-V1 MDR tox: inconclusive; HT1080NT lethal: inconclusive; HT1080 IDH1KD tx: 21µM*; ATXN2 expr inh: -26%; KB-3-1 tox: inactive

Results for COc1cc2c(cc1OC)C(=S)NC(C)(C)C2 ?
KB-V1 MDR tox: inactive; HT1080NT lethal: 10µM*; HT1080 IDH1KD tx: inconclusive; ATXN2 expr inh: -8%; ATXN viability: inactive; KB-3-1 tox: inactive

Results for C=C(C)C1CCC(C)=C1CC(C)(C)/C=N\n1cnnc1 (centres undefined) ?
KB-V1 MDR tox: 15µM*; HT1080NT lethal: -25%; HT1080 IDH1KD tx: -3%[9.24 µM]; ATXN2 expr inh: -7%; ATXN viability: inactive; KB-3-1 tox: inactive

Results for CCC(C)(C)NC(=O)c1cc(C(=O)OC)cc([N+](=O)[O-])c1 ?
KB-V1 MDR tox: inactive; HT1080NT lethal: -7%; HT1080 IDH1KD tx: -7%; KB-3-1 tox: inactive

What do the screens show for `CCOC(=O)C(=O)c1c(-c2ccccc2)nc2ccccn12`?
KB-V1 MDR tox: inactive; HT1080NT lethal: -6%; HT1080 IDH1KD tx: -4%; ATXN2 expr inh: -4%; ATXN viability: inactive; KB-3-1 tox: inactive

What do the screens show for `O=C(NCCc1nnc2n1CCN(Cc1ccc3c(c1)CCO3)CC2)c1ccco1`?
ATXN viability: inactive

Results for O=C(CNC(=O)c1ccc(Br)o1)Nc1ncccc1O ?
KB-V1 MDR tox: inactive; HT1080NT lethal: 2%; HT1080 IDH1KD tx: 1%; ATXN2 expr inh: -4%; ATXN viability: inactive; KB-3-1 tox: inactive

Results for CN(C)c1ccc(C(=O)/C=C/c2cccnc2)cc1 ?
KB-V1 MDR tox: inconclusive; HT1080NT lethal: inconclusive; HT1080 IDH1KD tx: inconclusive; ATXN2 expr inh: 60%; ATXN viability: inactive; KB-3-1 tox: 18µM*

What do the screens show for `COc1cccc(CN(C)C[C@@H]2OCc3cnnn3CCCC(=O)N([C@@H](C)CO)C[C@H]2C)c1`?
KB-V1 MDR tox: inactive; HT1080NT lethal: 2%; HT1080 IDH1KD tx: -1%; ATXN2 expr inh: 4%; ATXN viability: inactive; KB-3-1 tox: inactive

What do the screens show for `CCc1ccc(CNC(=O)c2ccc3c(c2)N=C(C)c2cc(C)ccc2S3)cc1`?
KB-V1 MDR tox: inactive; ATXN2 expr inh: -18%; ATXN viability: inconclusive; KB-3-1 tox: inconclusive

How did CCCOc1ccc(C(=O)NNC(=S)NC(C)=O)cc1 do in these assays?
KB-V1 MDR tox: inactive; HT1080NT lethal: 7.1µM*; HT1080 IDH1KD tx: 7.1µM*; ATXN2 expr inh: inconclusive; ATXN viability: inconclusive; KB-3-1 tox: 16µM*

Results for O=CN(Cc1ccccc1)c1cc([N+](=O)[O-])ccc1OCc1ccccc1 ?
KB-V1 MDR tox: 5.8µM*; HT1080NT lethal: 3%; HT1080 IDH1KD tx: 10%; ATXN2 expr inh: 12%; ATXN viability: inconclusive; KB-3-1 tox: inactive

Results for COC(=O)CNC(c1ccccc1Cl)c1cc(Br)ccc1NS(=O)(=O)c1ccc(C)cc1 (centres undefined) ?
KB-V1 MDR tox: 18µM*; HT1080NT lethal: -22%; HT1080 IDH1KD tx: -27%; ATXN2 expr inh: -14%; ATXN viability: inconclusive; KB-3-1 tox: inconclusive

How did O=C(/C=C1\NC2(CCCC2)Cc2ccccc21)C(=O)N/N=C/c1ccccc1O do in these assays?
KB-V1 MDR tox: inconclusive; HT1080NT lethal: 23µM*; HT1080 IDH1KD tx: inconclusive; ATXN2 expr inh: inconclusive; ATXN viability: inconclusive; KB-3-1 tox: inconclusive

Results for COC(=O)Cn1c(=O)n(CCc2ccccc2)c(=O)c2c3c(sc21)CCCC3 ?
KB-V1 MDR tox: 21µM*; HT1080NT lethal: -2%; HT1080 IDH1KD tx: inconclusive; ATXN2 expr inh: -9%; ATXN viability: inactive; KB-3-1 tox: inactive

Results for Cc1cc(Oc2ccc(Cl)cc2Cl)nc(C#N)n1 ?
HT1080NT lethal: -19%; HT1080 IDH1KD tx: -26%

What do the screens show for `O=C(NCC1(N2CCCCC2)CCCCC1)c1ccc(-n2cc(NC(=O)c3cccnc3)cn2)cc1`?
ATXN viability: inactive

Results for Cc1ccc(C(=O)O/N=C(\N)c2ccccn2)c(C)c1 ?
KB-V1 MDR tox: inconclusive; HT1080NT lethal: 16µM*; HT1080 IDH1KD tx: 15µM*; ATXN2 expr inh: inconclusive; ATXN viability: inconclusive; KB-3-1 tox: inconclusive
